Measurements from PubChem BioAssay.
The list shows a part of the results. Active and inactive are the calls of the source. Cut-off read from the data, not from the text of the source, unless noted: active = activity above about 50%; inactive = the rest.

Target: Prothrombin (Bos taurus) (UniProt P00735)
Test: bovine thrombin inhibition counter-screen, confirmation, counter-screen for CSN deneddylation inhibitor project, biochemical, fluorescence polarization, single concentration (AID 720656;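 active = inhibition at or above a set limit, with a fluorescence interference ratio between 0.5 and a set maximum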)
Details: bovine thrombin cleavage of Ub4-pepOG, at 16.6 µM, stronger effect = higher value

Sequence of Prothrombin (Bos taurus) (P00735 whole entry, looked up): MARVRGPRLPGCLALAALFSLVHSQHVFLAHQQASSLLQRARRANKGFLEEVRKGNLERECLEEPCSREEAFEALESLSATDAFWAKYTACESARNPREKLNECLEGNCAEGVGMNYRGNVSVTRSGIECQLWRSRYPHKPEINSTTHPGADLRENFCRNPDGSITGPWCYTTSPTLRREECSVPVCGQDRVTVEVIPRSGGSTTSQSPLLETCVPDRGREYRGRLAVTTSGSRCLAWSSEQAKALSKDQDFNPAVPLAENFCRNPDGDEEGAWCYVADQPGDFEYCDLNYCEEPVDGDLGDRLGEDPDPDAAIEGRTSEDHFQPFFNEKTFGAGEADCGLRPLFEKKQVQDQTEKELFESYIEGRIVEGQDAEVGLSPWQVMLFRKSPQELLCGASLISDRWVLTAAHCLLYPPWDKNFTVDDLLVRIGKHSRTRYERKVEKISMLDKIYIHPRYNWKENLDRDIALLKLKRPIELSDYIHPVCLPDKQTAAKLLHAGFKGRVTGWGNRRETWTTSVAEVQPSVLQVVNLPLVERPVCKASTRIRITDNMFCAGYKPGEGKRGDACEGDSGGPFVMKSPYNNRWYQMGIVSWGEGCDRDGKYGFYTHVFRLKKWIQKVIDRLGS

Structure (SMILES) | inhibition
Cn1ccc(=Nc2ccc(NC(=O)c3ccc(N=c4ccn(C)c5ccc([N+](=O)[O-])cc45)cc3)cc2)cc1 | -10.3% (inactive)
CCN1/C(=C\c2ccc3ccccc3[n+]2CC)Sc2cc(C)ccc21 | 43.3% (inactive)
COc1cccc(/C=N/NC(=O)c2[nH]nc3c2CCc2ccccc2-3)c1O | 30.2% (active)
CC[n+]1cc(C)ccc1/C=C/c1ccc(N(C)C)cc1 | 63.1% (active)

Target: PEG-3 (UniProt Q6IN02)
Test: Peg3 promoter luciferase inhibitors, potency, dose response, cell-based, HeLa, CREF/GAPDH counter-screen panel (AID 624167)
Details: CREF/GAPDH counter-screens; HeLa PEG-Prom luciferase reporter, overnight, run 1, dose range 1, at 100 µM (top of the series) unless noted

Sequence of PEG-3 (Q6IN02 whole entry, looked up): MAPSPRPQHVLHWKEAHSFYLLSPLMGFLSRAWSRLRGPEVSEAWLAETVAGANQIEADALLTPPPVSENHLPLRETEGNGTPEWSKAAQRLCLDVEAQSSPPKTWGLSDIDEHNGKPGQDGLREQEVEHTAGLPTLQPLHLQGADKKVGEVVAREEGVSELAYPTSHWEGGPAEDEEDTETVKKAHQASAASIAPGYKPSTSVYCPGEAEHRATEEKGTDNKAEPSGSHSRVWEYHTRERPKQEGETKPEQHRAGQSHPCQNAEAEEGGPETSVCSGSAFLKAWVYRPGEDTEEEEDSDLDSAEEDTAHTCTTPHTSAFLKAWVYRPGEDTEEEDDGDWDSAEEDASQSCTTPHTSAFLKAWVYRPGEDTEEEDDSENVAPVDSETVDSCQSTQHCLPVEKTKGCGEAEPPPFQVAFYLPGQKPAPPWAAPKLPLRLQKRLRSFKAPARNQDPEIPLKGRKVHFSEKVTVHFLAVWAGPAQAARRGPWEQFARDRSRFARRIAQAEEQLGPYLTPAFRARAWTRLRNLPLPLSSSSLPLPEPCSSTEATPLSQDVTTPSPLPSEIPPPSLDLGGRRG

Structure (SMILES) | inhibition
COc1ccc(Nc2ncnc3ccc(Br)cc23)c(OC)c1 | 88.3%
CC(C)(C)c1ccc(Oc2ccc(N)cc2)cc1 | 99.3%
OCCCNc1nccc(-c2cc(Nc3cccc(Cl)c3)ncn2)n1 | 94%

Target: PEG-3 (UniProt Q6IN02)
Test: as above
Details: CREF/GAPDH counter-screens; HeLa PEG-Prom luciferase reporter, overnight, run 2, dose range 1, at 100 µM (top of the series) unless noted

Structure (SMILES) | inhibition
COc1ccc(Nc2ncnc3ccc(Br)cc23)c(OC)c1 | 91.8%
CC(C)(C)c1ccc(Oc2ccc(N)cc2)cc1 | 99.2%
OCCCNc1nccc(-c2cc(Nc3cccc(Cl)c3)ncn2)n1 | 97.4%

System: Rat fibroblasts (CREF)
Test: as above
Details: CREF/GAPDH counter-screens; run 1, dose range 1, at 100 µM (top of the series)

Structure (SMILES) | inhibition
COc1ccc(Nc2ncnc3ccc(Br)cc23)c(OC)c1 | 44.4%
CC(C)(C)c1ccc(Oc2ccc(N)cc2)cc1 | 60.1%
OCCCNc1nccc(-c2cc(Nc3cccc(Cl)c3)ncn2)n1 | 14.7%

System: Rat fibroblasts (CREF)
Test: as above
Details: CREF/GAPDH counter-screens; run 2, dose range 1, at 100 µM (top of the series)

Structure (SMILES) | inhibition
COc1ccc(Nc2ncnc3ccc(Br)cc23)c(OC)c1 | 38.7%
CC(C)(C)c1ccc(Oc2ccc(N)cc2)cc1 | 83.1%
OCCCNc1nccc(-c2cc(Nc3cccc(Cl)c3)ncn2)n1 | 62.3%

Target: Tumor necrosis factor receptor superfamily member 10B (Homo sapiens) (UniProt O14763)
Test: caspase-8 TRAIL sensitization, hit retest, confirmation, cell-based, NB7+caspase-8, with/without TRAIL, luminescence panel (AID 651596)
Details: NB7 neuroblastoma + caspase-8, TRAIL sensitization, luminescence viability, with TRAIL, mean of runs, at 10 µM, stronger effect = higher value

Sequence of Tumor necrosis factor receptor superfamily member 10B (Homo sapiens) (O14763 whole entry, looked up): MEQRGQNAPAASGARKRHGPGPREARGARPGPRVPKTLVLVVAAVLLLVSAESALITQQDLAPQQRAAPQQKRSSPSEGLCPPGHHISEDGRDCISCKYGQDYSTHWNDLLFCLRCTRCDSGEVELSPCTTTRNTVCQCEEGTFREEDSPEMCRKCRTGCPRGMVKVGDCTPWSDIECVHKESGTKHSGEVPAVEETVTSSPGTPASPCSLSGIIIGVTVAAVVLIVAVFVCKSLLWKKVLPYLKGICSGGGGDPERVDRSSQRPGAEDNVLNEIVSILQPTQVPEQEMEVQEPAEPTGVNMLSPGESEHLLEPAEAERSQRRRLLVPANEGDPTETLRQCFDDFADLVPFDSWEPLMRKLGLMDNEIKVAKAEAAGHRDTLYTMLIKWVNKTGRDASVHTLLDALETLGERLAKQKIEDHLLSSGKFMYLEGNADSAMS

Structure (SMILES) | activity
c1ccc2[nH]c(-c3nc4ccccc4[nH]3)nc2c1 | 80.2%
COC(=O)Cc1[nH]n(-c2nc3ccccc3s2)c(=O)c1C(C)=Nc1ccc(OC)cc1 | 47%
O=C(Nc1nc2ccccc2s1)c1ccc2c(c1)OCO2 | 78.8%
NC(N)=N/N=C/c1ccc(OCc2ccc(Cl)cc2Cl)cc1 | 58.8%
NC(=O)c1c(NC(=O)c2ccccc2)sc2c1CCCC2 | 51.6%
Cc1cccc(/C(N)=N/OC(=O)c2ccccc2Cl)c1 | 77.6%
CC1(C)CC(N2CCN(C(c3ccccc3)c3ccccc3)CC2)=CC(=[N+]2CCCCC2)C1 | 74.7%

System: not listed separately
Test: as above
Details: NB7 neuroblastoma + caspase-8, without TRAIL, luminescence viability, without TRAIL, mean of runs, at 10 µM

Structure (SMILES) | activity
c1ccc2[nH]c(-c3nc4ccccc4[nH]3)nc2c1 | 77.8%
COC(=O)Cc1[nH]n(-c2nc3ccccc3s2)c(=O)c1C(C)=Nc1ccc(OC)cc1 | 40.9%
O=C(Nc1nc2ccccc2s1)c1ccc2c(c1)OCO2 | 76.8%
NC(N)=N/N=C/c1ccc(OCc2ccc(Cl)cc2Cl)cc1 | 95.5%
NC(=O)c1c(NC(=O)c2ccccc2)sc2c1CCCC2 | 58%
Cc1cccc(/C(N)=N/OC(=O)c2ccccc2Cl)c1 | 84.8%
CC1(C)CC(N2CCN(C(c3ccccc3)c3ccccc3)CC2)=CC(=[N+]2CCCCC2)C1 | 56.2%
